Here are results for 22 molecules from the supplement of paper PMC4709259.

In assay [1] the test system is Jurkat. Put plainly: mean cell size (FSC-A) relative to DMSO control (fraction of control); higher = larger cells. Conditions: 48 h. In outline:
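Jurkat cells seeded at 600 cells/µl were incubated 1 h, then exposed for 48h to the Enzo Screen-Well FDA Approved Drug Library v2.0 at 25µM in 0.9% (v/v) final DMSO. Drugs that cut counts below 20% of controls were diluted 10-fold and retested, down to 25nM. Cell count and mean cell size (forward scatter area) were read on an Accuri C6 flow cytometer, relative to solvent-only controls. Plates held 6-12 controls; values are means of 3 biological replicates.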

For assay [2], the system named is Jurkat. Put plainly: cell count relative to DMSO control (fraction of control); higher = more cells (less growth inhibition). Conditions: 48 h.

Structures can show the parent of a compound that is named as a salt. ± gives the standard deviation.

Molecule `Nc1nc2[nH]cnc2c(=S)[nH]1` [Thioguanine (6-Thioguanine)] (concentration: 25 µM) registered a mean cell size in assay [1] of 0.935 ± 0.045. Moreover, the cell count in assay [2] was 1.09 ± 0.061.

`CCN(CCO)CCCC(C)Nc1ccnc2cc(Cl)ccc12` (centres undefined) [Hydroxychloroquine Sulfate] (concentration: 25 µM) yielded a mean cell size in assay [1] of 0.948 ± 0.013. Also, the cell count in assay [2] was 1.03 ± 0.11.

For the molecule `C[C@H]1O[C@@H](O[C@H]2[C@@H](O)C[C@H](O[C@H]3[C@@H](O)C[C@H](O[C@H]4CC[C@@]5(C)[C@H](CC[C@@H]6[C@@H]5C[C@@H](O)[C@]5(C)[C@@H](C7=CC(=O)OC7)CC[C@]65O)C4)O[C@@H]3C)O[C@@H]2C)C[C@H](O)[C@@H]1O` [Digoxin] (concentration: 25 nM), the mean cell size in assay [1] is 0.91 ± 0.065. The cell count in assay [2] stood at 0.175 ± 0.093.

The molecule `CO[C@@]12[C@H](COC(N)=O)C3=C(C(=O)C(C)=C(N)C3=O)N1C[C@@H]1N[C@@H]12` [Mitomycin C] (concentration: 2.5 µM) gave a mean cell size in assay [1] of 1.22 ± 0.059. Also, the cell count in assay [2] was 0.257 ± 0.048.

In assay [1], `CCOC(=O)C1=C(C)NC(C)=C(C(=O)OC)C1c1cccc(Cl)c1Cl` (centres undefined) [Felodipine] (concentration: 25 µM) displayed a mean cell size of 0.9169 ± 0.007. Further, the cell count in assay [2] is 0.922 ± 0.12.

In assay [1], `CN/C(=N\CCSCc1nc[nH]c1C)NC#N` [Cimetidine] (concentration: 25 µM) yielded a mean cell size of 1.02 ± 0.072. For the same molecule, the cell count in assay [2] was 0.733 ± 0.17.

On to `COCCc1ccc(OCC(O)CNC(C)C)cc1` (centres undefined) [Metoprolol Tartrate] (concentration: 25 µM), for which the mean cell size in assay [1] stood at 0.935 ± 0.026. In assay [2], this molecule returned a cell count of 1.02 ± 0.11.

`CCCCC[C@H](O)/C=C/[C@H]1[C@H](O)CC(=O)[C@@H]1C/C=C\CCCC(=O)O` [Dinoprostone] (concentration: 25 µM): the mean cell size in assay [1] is 0.88 ± 0.019. This molecule also returned a cell count in assay [2] of 0.399 ± 0.11.

As for `COCC1=C(C(=O)OC(C)OC(=O)OC(C)C)N2C(=O)[C@@H](NC(=O)/C(=N\OC)c3csc(N)n3)[C@H]2SC1` (some centres undefined) [Cefpodoxime Proxetil] (concentration: 25 µM), the mean cell size in assay [1] came out at 0.94 ± 0.021. The cell count in assay [2] stood at 0.872 ± 0.045.

In turn, `Cc1cc2c(s1)Nc1ccccc1N=C2N1CCN(C)CC1` [Olanzapine] (concentration: 25 µM) came in with a mean cell size in assay [1] of 1.02 ± 0.06. This molecule also displayed a cell count in assay [2] of 0.914 ± 0.1.

The molecule `NC(=O)N1c2ccccc2C=Cc2ccccc21` [Carbamazepine] (concentration: 25 µM) returned a mean cell size in assay [1] of 0.955 ± 0.044. Besides, the cell count in assay [2] came out at 1.14 ± 0.065.

`NCCNCCNCCN` [Trientine Dihydrochloride] (concentration: 25 µM) yielded a mean cell size in assay [1] of 0.949 ± 0.04. The molecule further yielded a cell count in assay [2] of 1.02 ± 0.14.

In assay [1], `CN[C@H](CC(C)C)C(=O)N[C@H]1C(=O)N[C@@H](CC(N)=O)C(=O)N[C@H]2C(=O)N[C@H]3C(=O)N[C@H](C(=O)N[C@H](C(=O)O)c4cc(O)cc(O)c4-c4cc3ccc4O)[C@H](O)c3ccc(c(Cl)c3)Oc3cc2cc(c3O[C@@H]2O[C@H](CO)[C@@H](O)[C@H](O)[C@H]2O[C@H]2C[C@](C)(N)[C@H](O)[C@H](C)O2)Oc2ccc(cc2Cl)[C@H]1O` [Vancomycin·HCl] (concentration: 25 µM) registered a mean cell size of 1.02 ± 0.021. Further, the cell count in assay [2] was 1.19 ± 0.13.

In the case of `CN(C)CC(c1ccc(O)cc1)C1(O)CCCCC1` (centres undefined) [Desvenlafaxine Succinate Hydrate] (concentration: 25 µM), the mean cell size in assay [1] was found to be 0.993 ± 0.027. For the same molecule, the cell count in assay [2] came out at 0.64 ± 0.09.

For `C=C(CC)C(=O)c1ccc(OCC(=O)O)c(Cl)c1Cl` [Ethacrynic Acid] (concentration: 25 µM), the mean cell size in assay [1] amounted to 0.924 ± 0.015. The molecule further gave a cell count in assay [2] of 0.453 ± 0.058.

`CC1=C(C(=O)O)N2C(=O)[C@@H](NC(=O)[C@H](N)c3ccccc3)[C@H]2SC1` [Cephalexin Monohydrate] (concentration: 25 µM): the mean cell size in assay [1] was found to be 0.9873 ± 0.0068. Moreover, the cell count in assay [2] came to 0.931 ± 0.068.

`COc1cc2ncnc(Nc3ccc(F)c(Cl)c3)c2cc1OCCCN1CCOCC1` [Gefitinib] (concentration: 2.5 µM) yielded a mean cell size in assay [1] of 1.04 ± 0.045. Also, the cell count in assay [2] was determined as 0.736 ± 0.11.

Consider `OCCN1C[C@H](O)[C@@H](O)[C@H](O)[C@H]1CO` [Miglitol] (concentration: 25 µM), for which the mean cell size in assay [1] was 0.994 ± 0.04. In addition, the cell count in assay [2] was 0.767 ± 0.14.

The molecule `O=c1[nH]c(=O)n([C@H]2C[C@H](O)[C@@H](CO)O2)cc1F` [Floxuridine] (concentration: 25 nM) came in with a mean cell size in assay [1] of 1.06 ± 0.063. The same molecule returned a cell count in assay [2] of 0.178 ± 0.096.

`CC1=C(/C=C/C(C)=C\C=C\C(C)=C\C(=O)O)C(C)(C)CCC1` [Alitretinoin] (concentration: 25 µM) had a mean cell size in assay [1] of 0.927 ± 0.025. This molecule also had a cell count in assay [2] of 0.555 ± 0.18.

Molecule `CC(C)C[C@H](NC(=O)[C@H](Cc1ccccc1)NC(=O)c1cnccn1)B(O)O` [Bortezomib] (concentration: 25 nM) yielded a mean cell size in assay [1] of 0.894 ± 0.064. This molecule showed a cell count in assay [2] of 0.112 ± 0.11.

On to `C=C(c1ccc(C(=O)O)cc1)c1cc2c(cc1C)C(C)(C)CCC2(C)C` [Bexarotene] (concentration: 2.5 µM), for which the mean cell size in assay [1] was found to be 0.942 ± 0.017. This molecule gave a cell count in assay [2] of 0.955 ± 0.09.
